From PubChem BioAssay AID720554 (ICCB-Longwood Screening Facility, Harvard Medical School, 2013)
Screen size: about 12,000 compounds; about 45 (0.4%) were called active. No stated cut-off is given here; in the data, active means inhibition mostly above about 83% (no sharp cut-off); inactive means mostly below about 52%. What follows is part of a selection rich in actives, with near analogues and random picks from the rest.

Columns and labels:
[1] = BmaI1 acyl-homoserine lactone synthase inhibition – biochemical, fluorescence intensity, with counterscreen (AID 720554); conditions: BmaI1 enzyme assay, measured here: counterscreen fluorescence % control, concentration not given here
[2] = tested on: acyl-homoserine lactone synthase BmaI1 (Burkholderia mallei ATCC 23344); experiment: as above; conditions: BmaI1 enzyme assay, stronger effect = higher value, concentration not given here

Structure (SMILES)	inhibition [1] [%]	inhibition [2]
Cc1cc(C)nc(SC2=C(N3CCC(C)CC3)C(=O)N(Cc3ccccc3)C2=O)n1	4.5	14% (inactive)
CNC(C)c1ccccc1 (stereo not given)	-4.5	-1.5% (inactive)
CCN(C(=O)C(C)Sc1nc(C)cs1)c1ccccc1 (stereo not given)	3.5	14.5% (inactive)
CN(C)S(=O)(=O)c1cccc(-c2nnc3n2CCCCC3)c1	-2	-4.5% (inactive)
O=C(OCC1CCCCC1)c1n[nH]c2ccccc12	12.5	30.5% (inactive)
CC(Sc1ccccc1F)C(=O)Nc1ccc(S(N)(=O)=O)cc1 (stereo not given)	1	9.5% (inactive)
CCOc1ccc(/C=N/N2C(=O)NC(C)(CC)C2=O)c(O)c1 (stereo not given)	-4.5	0.5% (inactive)
Cc1ccccc1N1C(=O)C=CC1=O	4	82% (active)
CCOC(=O)c1c(N)sn(-c2ccccc2)c1=S	14.5	17% (inactive)
COc1cc2c(cc1NC(=O)C(C)Sc1nncn1C)oc1ccccc12 (stereo not given)	-6.5	16.5% (inactive)
O=C(O)CCN(Cc1ccccc1)S(=O)(=O)c1cccs1	1.5	11% (inactive)
COc1cc(OC)c(OC)cc1CNC(=O)CCc1c(C)noc1C	0	11% (inactive)
N#CCC(=O)Nc1ccc(C(=O)NCc2ccccc2)cc1	21.5	29.5% (inactive)
COc1cc(C(=O)CSc2cccc[n+]2[O-])cc(OC)c1OC	6.5	87% (active)
CC(Sc1nnnn1-c1ccc(O)cc1)C(=O)c1ccccc1 (stereo not given)	2.5	8.5% (inactive)
O=C1N=c2ccccc2=C1c1sc(N2CCCCC2)nc1O	8.5	91.5% (active)
CCOC(=O)C1CCN(C(C)C(=O)Nc2ccc(C(C)C)cc2)CC1 (stereo not given)	3	9.5% (inactive)
O=C(CCc1nc2ccccc2c(=O)[nH]1)Nc1ccccc1C(=O)NC1CC1	5.5	13.5% (inactive)
COc1ccccc1NC1CC(=O)N(c2cccc(Cl)c2)C1=O (stereo not given)	10.5	17.5% (inactive)
FC(F)n1c(=S)[nH]c2ccccc21	0.5	13.5% (inactive)
NC(=O)C1CCN(Cc2cc(=O)oc3cc(O)ccc23)CC1	-4.5	5.5% (inactive)
COc1cccc(N2C(=O)CC(n3nc(Nc4cccc(C)c4)sc3=S)C2=O)c1 (stereo not given)	27.5	102% (active)
Cn1c(Cc2nnc3n2-c2ccccc2SC3)nc2ccccc21	-1	28.5% (inactive)
CN(C(=O)c1ccco1)C1(c2ccccc2Cl)CCCCC1=O (stereo not given)	5.5	9.5% (inactive)

Structure (SMILES)	inhibition [1] [%]	inhibition [2]
COc1cccc(Nc2nnc(SCC(=O)c3cc(C)n(C)c3C)s2)c1	9	20% (inactive)
CCN(CC)S(=O)(=O)c1ccc2c(c1)CCCN2	-4	18% (inactive)
CN(C)S(=O)(=O)c1cccc(-c2nnc3n2N=C(c2cccs2)CS3)c1	-1	87.5% (active)
COC(=O)COc1cc(NO)ccc1N=O	4.5	88.5% (active)
CCn1c(CCC(=O)N2CCN(c3ccccn3)CC2)nc2cc(S(N)(=O)=O)ccc21	-0.5	98% (active)
CCOc1ccccc1NC(=O)CSc1nc(O)cc(=O)n1C1CCCC1	5.5	7.5% (inactive)
COC(=O)c1ccc(-n2c(C)cc(C(=O)CN3C(=O)CN(C)C3=O)c2C)cc1	-4.5	9% (inactive)
O=C1NC(c2cccc(O)c2O)Nc2sc3c(c21)CCC3 (stereo not given)	19	83% (active)
Cc1cc(C(=O)Cn2cnc3sccc3c2=O)c(C)n1C1CC1	8.5	16.5% (inactive)
Nc1nnc(-c2cccs2)c(=O)n1N	70.5	20% (inactive)
CC(=O)Nc1ccc(/C=N/n2cc(-c3ccccc3)[nH]c2=S)cc1	13.5	90% (active)
Cn1c(=S)[nH]c2ccccc21	5	51.5% (inactive)
FC(F)(F)c1cnc(NNC(=S)NCC2CCCO2)c(Cl)c1 (stereo not given)	-1	51.5% (inactive)
COC(=O)c1ccc(C(c2c(O)ccc3ccccc23)N2CCOCC2)cc1 (stereo not given)	11	18% (inactive)
COc1ccc(COC(=O)c2cc(O)c3ccccc3c2O)cc1F	19.5	84.5% (active)
COP1(=S)/C(=C2/N(C)c3ccccc3C2(C)C)C=NN1C (stereo not given)	6	88% (active)
O=CN1CCN(C(=S)Nc2ccc(Cl)cc2Cl)CC1	9	-3% (inactive)
O=C(COc1ncnc2ccc(Br)cc12)N1CCCCC1	4.5	4.5% (inactive)
O=C1Cc2ccccc2C(=O)N1	7	99.5% (active)
Oc1c(C(c2ccccn2)N2CCN(c3ccc(F)cc3)CC2)cc(Cl)c2cccnc12 (stereo not given)	-13.5	0.5% (inactive)
Cc1ccc(SCC(=O)NC(=O)C(C)C)cc1C	8	14.5% (inactive)
Cc1nc(N2CCCC2)sc1C(=O)c1oc2ccccc2c1C	17	20% (inactive)
N/C(Cc1nc2ccccc2[nH]1)=N\O	2	24% (inactive)
CCN(CC)C(=S)SCc1ncc(-c2ccccc2)o1	3.5	13% (inactive)

Structure (SMILES)	inhibition [1] [%]	inhibition [2]
Cc1nnc(SC(C)C(N)=O)n1Cc1ccccc1 (stereo not given)	-2	9.5% (inactive)
O=S(=O)(c1ccc2oc(=S)n(CN3CCOCC3)c2c1)N1CCOCC1	4	99.5% (active)
COC(=O)c1c(C)oc(C)c(C(=O)OC)c1=O	2.5	1.5% (inactive)
CCCCn1ccnc1C(=O)c1ccc(S(=O)(=O)N2CCCC2)cc1	1	8% (inactive)
Cc1cc(C(=O)CN(Cc2ccco2)S(=O)(=O)/C=C/c2ccccc2)c(C)n1C	0.5	2.5% (inactive)
CN(C)S(=O)(=O)c1cccc(COC(=O)c2cn(-c3ccccc3)nc2-c2cccs2)c1	-2.5	8.5% (inactive)
N[C@@H](C(=O)N[C@@H]1C(=O)N2C(C(=O)O)=C(Cl)CS[C@H]12)c1ccccc1	4.5	5% (inactive)
CCN(CC)S(=O)(=O)c1ccc2c(c1)nc(CCC(=O)N1CCN(c3ccccc3)CC1)n2CC	10.5	17% (inactive)
CCOc1ccc(O)c(C=NC2CCCC2)c1	2.5	2.5% (inactive)
CN1/C(=C\C=N\NC(=O)c2cccnc2)C(C)(C)c2ccccc21	7	43% (inactive)
O=c1[nH]nc(-c2ccco2)o1	-7	96% (active)
c1cc2n[nH]nc2cn1	-4	12% (inactive)
Cc1nc(N2CCCCC2)sc1C1Sc2ccccc2NC1=O (stereo not given)	-5	-2.5% (inactive)
CC(Sc1nnc(-c2ccccc2)o1)C(=O)N(C)c1ccccc1 (stereo not given)	9	7% (inactive)
O=C(CCSc1ccc(Cl)cc1)Nc1ccccc1	17.5	15% (inactive)
O=S(=O)(NNC1=NCCCCC1)c1ccccc1	28.5	63.5% (inactive)
CCCn1c(CCC(=O)N(C)c2ccccc2)nc2cc(S(=O)(=O)N3CCCC3)ccc21	-2.5	37% (inactive)
CC1CC(C)CN(C(=O)c2cc3ccccc3oc2=O)C1 (stereo not given)	9	8.5% (inactive)
CCC(=O)Nc1ccc(C(=O)CN2C(=O)NC3(CCCc4ccccc43)C2=O)cc1 (stereo not given)	16	14.5% (inactive)
COc1ccc(OCC(=O)N2CC(C)CC(C)C2)cc1 (stereo not given)	-8	7% (inactive)
Cc1ccc(C(=O)OCC(=O)Nc2ccc(N(C)C)cc2)c(C)c1	-7.5	24.5% (inactive)
CCCn1c(C)cc(/C=C(\C#N)C(=O)Oc2c(C)ccc(C)c2C)c1C	2.5	17.5% (inactive)
COC(=O)C1=NC=CN2CCS(=O)(=O)N=C12	9.5	7% (inactive)
Ic1ccc(-c2ncc3ccccn23)cc1	11	17.5% (inactive)

Structure (SMILES)	inhibition [1] [%]	inhibition [2]
Cc1cc(C)n(-c2ccc(C(=O)OCC(=O)NCC3CCCO3)cc2)n1 (stereo not given)	9	8% (inactive)
O=C(N/N=C/c1sc(N2CCCCC2)nc1-c1cccs1)c1ccccc1	-8.5	17% (inactive)
COC(=O)C(C)Sc1ncnc2sc(C)c(C)c12 (stereo not given)	7	13% (inactive)
Oc1cc2c(cc1C(c1ccc(C(F)(F)F)cc1)N1CCN(c3ccccc3)CC1)OCO2 (stereo not given)	5	5.5% (inactive)
Oc1c(C(c2cccnc2)N2CCCCC2)ccc2cccnc12 (stereo not given)	-53.5	-20.5% (inactive)
S=C(c1ccc(-c2ccccc2)o1)N1CCN(c2ccccc2)CC1	13.5	97.5% (active)
Cn1c(N)c(C(=O)CSc2nc3sc4c(c3c(=O)n2Cc2ccco2)CCCC4)c(=O)[nH]c1=O	5	12.5% (inactive)
CN(C)Cc1ccccc1C#N	1	-3.5% (inactive)
Cc1ccc(NC(=O)Nc2ccc3c(c2)C(=O)NC3=O)cc1	14	9% (inactive)
C[C@@H](C(=O)N1CCSC1=NCc1ccccc1)N1C(=O)C2CC=CCC2C1=O (stereo not given in full)	4	8.5% (inactive)
Nc1nc2cc(S(=O)(=O)N3CCOCC3)ccc2o1	-5.5	2.5% (inactive)
Cc1csc(SCC(=O)c2ccc(S(=O)(=O)N3CCCCC3)cc2)n1	21.5	58.5% (inactive)
Nn1cc(-c2ccccc2)[nH]c1=S	52	104% (inactive)
NNc1nc(-c2ccccc2)c2cc(Br)ccc2n1	16.5	91% (active)
Cc1csc(Cc2nc3ccccc3n2C)n1	8	16% (inactive)
O=C(NCc1ccccc1)c1cccc(OCC(=O)N2CCOCC2)c1	-11	-13.5% (inactive)
CCCn1c(SCCCC(=O)c2cccs2)n[nH]c1=O	-0.5	5.5% (inactive)
COc1ccc(C(=O)Nc2ccc(N3CCCCC3)cc2)cc1	-2	22.5% (inactive)
COc1ccc(Cc2nnc3n2N=C(c2ccc(CNC(C)=O)o2)CS3)cc1	6	15.5% (inactive)
CCn1c(=O)c(=O)[nH]c2cc(C(=O)Nc3ccccc3N3CCOCC3)ccc21	19.5	16.5% (inactive)
N[C@@H](C(=O)N[C@@H]1C(=O)N2C(C(=O)O)=C(CSc3cn[nH]n3)CS[C@H]12)c1ccc(O)cc1 (tested in a mixture with another compound)	6	93% (active)
Cc1cc(C)nc(SCC(=O)OCCN2C(=O)c3ccccc3C2=O)n1	9.5	18% (inactive)
COC(=O)c1cnc(N)s1	5	17% (inactive)
